“And” between values parts separate entries of the source, which are not always exact repeats. Identical values can stand only once. About 79,000 compounds went through this panel and 15% of them were active in at least one assay; those are over-represented in the sample as a whole. More than one record can exist for a structure, and the calls need not agree. The source made the active and inactive calls. Rule as the data show it: active = growth inhibition above about 70%; inactive = the rest.
Assays:
[1] = NCI Yeast Anticancer Drug Screen. Data for the rad52 strain (AID 147);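 also: 0% = growth of vehicle-treated control cultures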; details: S. cerevisiae rad52 mutant growth inhibition, stronger effect = higher value
How it was run: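 Read-out: growth inhibition versus vehicle-treated controls. Cells were a DNA repair-deficient yeast strain treated with compounds.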

[2] = NCI Yeast Anticancer Drug Screen. Data for the wt1 strain (AID 149);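 also: 0% = growth of vehicle-treated wt1 cultures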; details: S. cerevisiae wt1 strain (SPY 50644) growth inhibition, stronger effect = higher value
How it was run: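 Readout: yeast growth inhibition, normalised to vehicle controls, in the wt1 strain exposed to test compounds.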

[3] = NCI Yeast Anticancer Drug Screen. Data for the rad50EPP+ strain (AID 151);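 also: 0% = growth of vehicle-treated control cultures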; details: S. cerevisiae rad50 mutant strain, stronger effect = higher value
How it was run: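 Growth inhibition read against vehicle controls in rad50EPP+ yeast, a strain altered in DNA damage repair, after compound exposure.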

[4] = NCI Yeast Anticancer Drug Screen. Data for the mgt1 strain (AID 153); details: S. cerevisiae mgt1 mutant growth inhibition, stronger effect = higher value
How it was run: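 mgt1 yeast grown with test compound; read-out is growth inhibition versus vehicle-treated cultures.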

[5] = NCI Yeast Anticancer Drug Screen. Data for the rad50 strain (AID 155);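 also: 0% = growth of vehicle-only cultures of the same strain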; details: S. cerevisiae rad50 strain growth inhibition, stronger effect = higher value
How it was run: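 Compounds were tested on a yeast strain with an engineered DNA damage repair alteration; the reported value is growth inhibition normalised to vehicle treatment.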

[6] = NCI Yeast Anticancer Drug Screen. Data for the mec2-1 strain (AID 157); details: S. cerevisiae mec2-1 strain, stronger effect = higher value
How it was run: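 Yeast mec2-1 mutant treated with compound. Readout: growth inhibition vs vehicle controls.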

[7] = NCI Yeast Anticancer Drug Screen. Data for the rad14 strain (AID 159);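 also: 0% = growth of vehicle-treated control cultures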; details: S. cerevisiae rad14 strain growth inhibition, stronger effect = higher value
How it was run: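 Compound-treated yeast with a defined DNA-repair lesion; growth inhibition normalised to vehicle-treated cultures.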

[8] = NCI Yeast Anticancer Drug Screen. Data for the sgs1 mgt1 strain (AID 161);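 also: 0% = growth of cultures given vehicle only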; details: S. cerevisiae sgs1 mgt1 strain, stronger effect = higher value
How it was run: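 Read-out: growth inhibition vs vehicle controls. Cells: mutant yeast strain deficient in DNA damage repair.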

[9] = NCI Yeast Anticancer Drug Screen. Data for the CLN2oe strain (AID 163);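 also: 0% = growth of vehicle-only control cultures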; details: S. cerevisiae CLN2oe strain, stronger effect = higher value
How it was run: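 Read-out: yeast growth inhibition, expressed relative to vehicle-only controls. The strain bears an engineered cell-cycle alteration.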

[10] = NCI Yeast Anticancer Drug Screen. Data for the cln2 rad14 strain (AID 165);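 also: 0% = growth equal to vehicle treated cultures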; details: S. cerevisiae cln2 rad14 strain, stronger effect = higher value
How it was run: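 cln2 rad14 yeast strain; compound exposure; growth inhibition read vs vehicle controls.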

[11] = NCI Yeast Anticancer Drug Screen. Data for the bub3 strain (AID 167); details: S. cerevisiae bub3 mutant strain, stronger effect = higher value
How it was run: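 Growth of a checkpoint-deficient yeast mutant is measured after compound exposure. Values represent inhibition relative to vehicle.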

[12] = NCI Yeast Anticancer Drug Screen. Data for the wt2 strain (AID 169);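 also: 0% = growth of vehicle-treated yeast cultures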; details: S. cerevisiae wt2 strain growth inhibition, stronger effect = higher value
How it was run: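 Read-out: growth inhibition versus vehicle-treated control cultures after compound exposure of the yeast strain.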

[13] = NCI Yeast Anticancer Drug Screen. Data for the mlh1 strain (AID 171);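 also: 0% = growth of vehicle-treated control cultures of the same strain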; details: S. cerevisiae mlh1 strain growth inhibition, stronger effect = higher value
How it was run: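 Read-out: growth inhibition versus vehicle controls. Strain: engineered yeast with a defined DNA repair or cell cycle defect, compound-treated.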

[14] = NCI Yeast Anticancer Drug Screen. Data for the sgs1 strain (AID 173);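 also: 0% = growth of vehicle-only control cultures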; details: S. cerevisiae sgs1 mutant, stronger effect = higher value
How it was run: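 Read-out: yeast growth inhibition relative to vehicle controls, following compound exposure of a strain with a defined DNA repair/cell cycle alteration.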

[15] = NCI Yeast Anticancer Drug Screen. Data for the mlh1 rad18 strain (AID 175); details: S. cerevisiae mlh1 rad18 strain growth inhibition, stronger effect = higher value
How it was run: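 Yeast w/ defined DNA-repair lesions; compound exposure; growth vs vehicle controls → % inhibition.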

[16] = NCI Yeast Anticancer Drug Screen. Data for the rad18 strain (AID 177); details: S. cerevisiae rad18 mutant growth inhibition, stronger effect = higher value
How it was run: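 Readout: growth inhibition vs vehicle controls. Cells: genetically altered yeast strain, DNA repair defect.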

[17] = at 5.0 µM (retest, dose inferred, filed as 0.5)
[18] = at 50.0 µM (retest, dose inferred, filed as 5.0)

Measured: growth inhibition

CC(C)CN(CC(C)C)C(=O)c1ccc(Cl)c(Cl)c1
inactive: [1]; at 1.2 µM -4% | [1]; at 3.7 µM 0% | [1]; at 11.0 µM 6% | [2]; at 1.2 µM -3% | [2]; at 3.7 µM -3% | [2]; at 11.0 µM -3% | [2]; at 33.0 µM 63% | [3]; at 1.2 µM -2% | [3]; at 3.7 µM 0% | [3]; at 11.0 µM 2% | [3]; at 33.0 µM 6% | [3]; at 100.0 µM 3% | [4]; at 1.2 µM 2% | [4]; at 3.7 µM 2% | [4]; at 11.0 µM 1% | [4]; at 33.0 µM 21% | [5]; at 1.2 µM -2% | [5]; at 3.7 µM 4% | [5]; [17] -10% | [5]; at 11.0 µM 6% | [6]; at 1.2 µM -1% | [6]; at 3.7 µM 1% | [6]; [17] 6% | [6]; at 11.0 µM 0% | [7]; at 1.2 µM -2% | [7]; at 3.7 µM -1% | [7]; at 11.0 µM 9% | [7]; at 33.0 µM 31% | [8]; [17] -3% | [9]; at 1.2 µM 2% | [9]; at 3.7 µM 9% | [9]; at 11.0 µM 14% | [9]; at 33.0 µM 41% | [10]; [17] -29% | [10]; [18] 50% | [11]; at 1.2 µM 4% | [11]; at 3.7 µM 3% | [11]; [17] -18% | [11]; at 11.0 µM 8% | [11]; at 33.0 µM 25% | [11]; [18] 22% | [12]; at 1.2 µM -3% | [12]; at 3.7 µM -5% | [12]; at 11.0 µM -5% | [13]; at 1.2 µM 0% | [13]; at 3.7 µM 2% | [13]; at 11.0 µM 5% | [13]; at 33.0 µM 39% | [14]; at 1.2 µM 0% | [14]; at 3.7 µM 3% | [14]; at 11.0 µM 5% | [14]; at 33.0 µM 62% | [15]; [17] -17% | [16]; at 1.2 µM 0% | [16]; at 3.7 µM 4% | [16]; at 11.0 µM 5% | [16]; at 33.0 µM 66%
active: [1]; at 33.0 µM 82% | [1]; at 100.0 µM 98% | [2]; at 100.0 µM 98% | [4]; at 100.0 µM 98% | [5]; at 33.0 µM 85% | [5]; [18] 94% | [5]; at 50.0 µM 94.7% | [5]; at 100.0 µM 99% | [6]; at 33.0 µM 82% | [6]; [18] 76% | [6]; at 50.0 µM 98% | [6]; at 100.0 µM 99% | [7]; at 100.0 µM 99% | [8]; [18] 83% | [8]; at 50.0 µM 95.8% | [9]; at 100.0 µM 99% | [10]; at 50.0 µM 93.2% | [11]; at 50.0 µM 83% | [11]; at 100.0 µM 99% | [12]; at 33.0 µM 74% | [12]; at 100.0 µM 99% | [13]; at 100.0 µM 98% | [14]; at 100.0 µM 99% | [15]; [18] 96% | [15]; at 50.0 µM 97.5% | [16]; at 100.0 µM 99%

COc1ccc2c(c1)n([O-])c1ccccc1[n+]2=O
inactive: [1]; at 1.2 µM 16% | [1]; at 3.7 µM 48% | [2]; at 1.2 µM 0% | [2]; at 3.7 µM 2% | [2]; at 11.0 µM 9% | [2]; at 33.0 µM 24% | [2]; at 100.0 µM 69% | [3]; at 1.2 µM 34% | [4]; at 1.2 µM -1% | [4]; at 3.7 µM 2% | [4]; at 11.0 µM 9% | [4]; at 33.0 µM 33% | [5]; at 1.2 µM 18% | [5]; at 3.7 µM 33% | [5]; at 50.0 µM -18.6% | [6]; at 1.2 µM 3% | [6]; at 3.7 µM 7% | [6]; [17] 15% and 27% | [6]; at 11.0 µM 19% | [6]; at 33.0 µM 50% | [6]; at 50.0 µM 50.2% | [7]; at 1.2 µM 6% | [7]; at 3.7 µM 12% | [7]; at 11.0 µM 25% | [7]; at 33.0 µM 56% | [8]; at 50.0 µM -13.2% | [9]; at 1.2 µM -4% | [9]; at 3.7 µM -7% | [9]; at 11.0 µM -2% | [9]; at 33.0 µM 25% | [10]; [17] 6% and 22% | [11]; at 1.2 µM 3% | [11]; at 3.7 µM 4% | [11]; [17] 6% and 10% | [11]; at 11.0 µM 14% | [11]; at 33.0 µM 60% | [12]; at 1.2 µM -2% | [12]; at 3.7 µM 11% | [12]; at 11.0 µM 11% | [12]; at 33.0 µM 26% | [13]; at 1.2 µM 0% | [13]; at 3.7 µM 3% | [13]; at 11.0 µM 12% | [13]; at 33.0 µM 38% | [14]; at 1.2 µM 5% | [14]; at 3.7 µM 18% | [14]; at 11.0 µM 41% | [15]; at 50.0 µM 6.8% | [16]; at 1.2 µM 39%
17% (inactive) and 81% (active): [15]; [17]
5% (inactive) and 73% (active): [8]; [17]
66% (inactive) and 91% (active): [5]; [17]
active: [1]; at 11.0 µM 86% | [1]; at 33.0 µM 95% | [1]; at 100.0 µM 97% | [3]; at 3.7 µM 72% | [3]; at 11.0 µM 93% | [3]; at 33.0 µM 97% | [3]; at 100.0 µM 98% | [4]; at 100.0 µM 88% | [5]; at 11.0 µM 91% | [5]; at 33.0 µM 95% | [5]; [18] 95% and 98% | [5]; at 100.0 µM 98% | [6]; [18] 75% and 99% | [6]; at 100.0 µM 93% | [7]; at 100.0 µM 95% | [8]; [18] 71% and 99% | [9]; at 100.0 µM 75% | [10]; [18] 90% and 97% | [10]; at 50.0 µM 96.3% | [11]; [18] 85% and 99% | [11]; at 50.0 µM 95.3% | [11]; at 100.0 µM 91% | [12]; at 100.0 µM 77% | [13]; at 100.0 µM 90% | [14]; at 33.0 µM 76% | [14]; at 100.0 µM 95% | [15]; [18] 93% and 98% | [16]; at 3.7 µM 75% | [16]; at 11.0 µM 93% | [16]; at 33.0 µM 97% | [16]; at 100.0 µM 96%
